Results from PubChem BioAssay AID1159580 (chemical genetic matrix, 2015).
In all, about 5,500 compounds went through this assay and about 2,000 (36%) were called active. Not shown: some 18% with an inconclusive outcome. Rule as the data show it: active = normalized growth mostly below about 0.91 (no sharp cut-off); inconclusive = no clear call, values can overlap the other calls; inactive = mostly above about 0.92. The list shows a part of the results.

Assay: chemical genetic growth profiling, strain panel (AID 1159580);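 also: tested at 20 µM; growth read once vehicle control cultures reached saturation at 30 °C; 1 = growth at the plate median or of vehicle wells; lower values mean less growth of the strain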
Conditions: S. cerevisiae deletion strains, growth OD

Measured: normalized growth

CCN(CC)[N+]([O-])=NO
inactive: locus YHR030C, strain SLT2, active compounds read low 0.974 | locus YHR079C, strain IRE1, active compounds read low 0.986 | locus YJL095W, strain BCK1, active compounds read low 0.987 | locus YJR066W, strain TOR1, active compounds read low 0.931 | locus YLR113W, strain HOG1, active compounds read low 0.961 | locus YNL183C, strain NPR1, active compounds read low 0.935 | locus YOR231W, strain MKK1, active compounds read low 0.966 | locus YPL256C, strain CLN2, active compounds read low 0.951
